Measurements as given in PubChem BioAssay (NCATS).
Records with an inconclusive call do not appear. Calls of active or inactive are those of the source. Calls come from the whole dose curve.

Key:
[1] = Primary qHTS for inhibitors of SARS-S pseudo-typed particle cell entry (AID 1479145); note: nearly all actives have a fitted effect of over 45% in size; for activity change, negative = inhibition: series mostly up to about 57 µM
[2] = Primary qHTS for Huh7 cytotoxicity: counterscreen for inhibitors of MERS-S pseudotyped particle cell entry (AID 1479147)
[3] = Primary qHTS for inhibitors of MERS-S pseudo-typed particle cell entry (AID 1479149); note: nearly all actives have a fitted effect of over 60% in size; for activity change, negative = inhibition: series mostly up to about 57 µM
[4] = Primary qHTS for Vero E6 cytotoxicity: counterscreen for inhibitors of SARS-S pseudo-typed particle cell entry (AID 1479150)
% is set by controls: 0 for no effect and ±100 for the full control effect.

COC(=O)c1cccnc1
inactive: Potency [1] | Potency [2] | Potency [3] | Potency [4]

c1ccc2sc(SSc3nc4ccccc4s3)nc2c1
inactive: Potency [1] | Potency [2] | Potency [3] | Potency [4]

CCn1cc(C(=O)O)c(=O)c2cnc(N3CCCC3)nc21
inactive: activity change, negative = inhibition [1] -4.52% [at 11.4 µM] | outcome [2] inactive [at 11.4 µM] | outcome [3] inactive [at 11.4 µM] | outcome [4] inactive [at 11.4 µM]

COc1ccccc1OCC(O)CO (stereo unspecified)
inactive: Potency [1] | Potency [2] | Potency [3] | Potency [4]

O=C1[C@@H]2[C@H]3CC[C@H](C3)[C@@H]2C(=O)N1CCCCN1CCN(c2ncccn2)CC1
inactive: Potency [1] | Potency [2] | Potency [3] | Potency [4]

COc1ccc(C(=O)CC(=O)c2ccc(C(C)(C)C)cc2)cc1
inactive: Potency [1] | Potency [2] | Potency [3] | Potency [4]

Nc1ccc(S(=O)(=O)Nc2ccccn2)cc1
inactive: Potency [1] | Potency [2] | Potency [3] | Potency [4]

CC(=O)CC/C=C(\C)CC/C=C(\C)CC/C=C(\C)CCC=C(C)C
inactive: Potency [1] | Potency [2] | Potency [3] | Potency [4]

N[C@@H](Cc1cc(I)c(Oc2ccc(O)c(I)c2)c(I)c1)C(=O)O
inactive: Potency [1] | Potency [2] | Potency [3] | Potency [4]

O=C(O)C(S)C(S)C(=O)O (stereo unspecified)
inactive: Potency [1] | Potency [2] | Potency [3] | Potency [4]

CS(=O)(=O)c1ccc([C@@H](O)[C@@H](CF)NC(=O)C(Cl)Cl)cc1
inactive: Potency [1] | Potency [2] | Potency [3] | Potency [4]

CCC1(C)CC(=O)NC1=O (stereo unspecified)
inactive: Potency [1] | Potency [2] | Potency [3] | Potency [4]

C/C(=N\O)[C@@H](C)NCC(C)(C)CN[C@H](C)/C(C)=N/O
inactive: Potency [1] | Potency [2] | Potency [3] | Potency [4]

Cc1c(C(C)C)c(=O)n(-c2ccccc2)n1C
inactive: Potency [1] | Potency [2] | Potency [3] | Potency [4]

CC[N+](CC)(CC)CCOc1cccc(OCC[N+](CC)(CC)CC)c1OCC[N+](CC)(CC)CC
inactive: Potency [1] | Potency [2] | Potency [3] | Potency [4]

CCCCCCCC(=O)OCC(COC(=O)CCCCCCC)OC(=O)CCCCCCC
inactive: Potency [1] | Potency [2] | Potency [3] | Potency [4]

C#C[C@]1(O)CC[C@H]2[C@@H]3CCc4cc(OC5CCCC5)ccc4[C@H]3CC[C@@]21C
inactive: Potency [1] | Potency [2] | Potency [3] | Potency [4]

O=C(O)CNC(=O)c1ccccc1
inactive: Potency [1] | Potency [2] | Potency [3] | Potency [4]

Cc1c(NC(=O)c2cccnc2)c(=O)n(-c2ccccc2)n1C
inactive: Potency [1] | Potency [2] | Potency [3] | Potency [4]

Cc1cc(NS(=O)(=O)c2ccc(N)cc2)no1
inactive: Potency [1] | Potency [2] | Potency [3] | Potency [4]

CC(CN(C)C)C(C)(O)Cc1ccc(Cl)cc1 (stereo unspecified)
inactive: Potency [1] | Potency [2] | Potency [3] | Potency [4]

O=C(Cn1ccnc1[N+](=O)[O-])NCc1ccccc1
inactive: Potency [1] | Potency [2] | Potency [3] | Potency [4]

CC(CCc1ccccc1)NCC(O)c1ccc(O)c(C(N)=O)c1 (stereo unspecified)
inactive: Potency [1] | Potency [2] | Potency [3] | Potency [4]

CCN(CC)CCNC(=O)c1ccc(N)cc1
inactive: Potency [1] | Potency [2] | Potency [3] | Potency [4]

CC(=O)OCC(=O)[C@@]1(O)CC[C@H]2[C@@H]3CCC4=CC(=O)C=C[C@]4(C)[C@@]3(F)[C@@H](O)C[C@@]21C
inactive: Potency [1] | Potency [2] | Potency [3] | Potency [4]

CC(C)(C)NCC(O)COc1cccc2c1C[C@H](O)[C@H](O)C2 (stereo partly specified)
inactive: Potency [1] | Potency [2] | Potency [3] | Potency [4]

O=c1[nH]c(=O)n([C@H]2C[C@H](O)[C@@H](CO)O2)cc1I
inactive: Potency [1] | Potency [2] | Potency [3] | Potency [4]

COc1cc(/C=C/C(=O)O[C@H]2CC[C@]34C[C@]35CC[C@]3(C)[C@@H]([C@H](C)CCC=C(C)C)CC[C@@]3(C)[C@@H]5CC[C@H]4C2(C)C)ccc1O
inactive: Potency [1] | Potency [2] | Potency [3] | Potency [4]

CC(C)CN(C[C@@H](O)[C@H](Cc1ccccc1)NC(=O)O[C@H]1CO[C@H]2OCC[C@H]21)S(=O)(=O)c1ccc(N)cc1
inactive: Potency [1] | Potency [2] | Potency [3] | Potency [4]

CCCCCCCCCCCCSCCOCCO
inactive: Potency [1] | Potency [2] | Potency [3] | Potency [4]

CC(C(=O)O)c1ccc(C(=O)c2ccccc2)s1 (stereo unspecified)
inactive: Potency [1] | Potency [2] | Potency [3] | Potency [4]

NC(=O)c1cc[n+](CC2=C(C(=O)[O-])N3C(=O)[C@@H](NC(=O)Cc4cccs4)[C@H]3SC2)cc1
inactive: Potency [1] | Potency [2] | Potency [3] | Potency [4]

CCCCOC(=O)c1ccc(N)cc1
inactive: Potency [1] | Potency [2] | Potency [3] | Potency [4]

Cn1c(=O)c2[nH]c(Br)nc2n(C)c1=O
inactive: Potency [1] | Potency [2] | Potency [3] | Potency [4]

CC(=O)c1ccc(S(=O)(=O)NC(=O)NC2CCCCC2)cc1
inactive: Potency [1] | Potency [2] | Potency [3] | Potency [4]

CC(=O)[C@@]1(O)CC[C@H]2[C@@H]3C[C@H](C)C4=CC(=O)C=C[C@]4(C)[C@@]3(F)[C@@H](O)C[C@@]21C
inactive: Potency [1] | Potency [2] | Potency [3] | Potency [4]

C=CC(N)CCC(=O)O (stereo unspecified)
inactive: Potency [1] | Potency [2] | Potency [3] | Potency [4]

CC(C)C(=O)c1c(C(C)C)nn2ccccc12
inactive: Potency [1] | Potency [2] | Potency [3] | Potency [4]

CC(C)(O/N=C(\C(=O)N[C@@H]1C(=O)N2C(C(=O)[O-])=C(C[n+]3ccccc3)CS[C@H]12)c1csc(N)n1)C(=O)O
inactive: Potency [1] | Potency [2] | Potency [3] | Potency [4]
